Measured values taken from PubChem BioAssay (NCATS).
Records with an inconclusive call do not appear. Active and inactive are the calls of the source. The call rests on the fitted dose curve; in most records, active means well fitted inhibition curve with a large enough effect; inconclusive means small, poorly fitted or top-dose-only effect; inactive means flat fitted curve, though single readings scatter.

Assay: P-glycoprotein substrates identified in KB-8-5-11 adenocarcinoma cell line, qHTS therapeutic library screen (AID 1346987); further: nearly all actives have a fitted effect of over 65% in size
Conditions: KB-8-5-11 (P-gp overexpressing) viability, CellTiter-Glo, 72 h; series mostly up to 44.5 µM; activity change, negative = cytotoxicity: at the top concentration
Summary of the method: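 KB-8-5-11: colchicine-selected sub-line of KB-3-1 over-expressing P-gp; assay medium lacked colchicine. 72 h drug exposure at 37 degree C, CellTiter-Glo.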
On the % scale 0 is the no-effect control and ±100 the full control effect; potency means the concentration at half of the fitted maximal effect.

Row | SMILES | activity change, negative = cytotoxicity | Potency
1 | C=C1CCC2C(C)(C)C(O)CCC2(C)C1CCC(C)CCO (stereo not given) | -19.3% (inactive) | –
2 | CCCNc1ccc2ncc(-c3ccc4[nH]ncc4c3)n2n1 | – | 3.66 µM (active)
3 | Cc1ccccc1C#Cc1ccc(CCC(=O)O)cc1 | -7.83% (inactive) | –
4 | CC(O)/C=C/C1(O)C2(C)COC1(C)CC(O)C2 (stereo not given) | -12.4% (inactive) | –
5 | CC(C)=CCC[C@](C)(O[C@@H]1O[C@H](CO[C@@H]2O[C@H](CO)[C@@H](O)[C@H](O)[C@H]2O)[C@@H](O)[C@H](O)[C@H]1O)C1CC[C@]2(C)[C@@H]1[C@H](O)CC1[C@@]3(C)CC[C@H](O[C@@H]4O[C@H](CO)[C@@H](O)[C@H](O)[C@H]4O[C@@H]4O[C@H](CO)[C@@H](O)[C@H](O)[C@H]4O)C(C)(C)[C@@H]3CC[C@]12C (stereo not given in full) | -1.53% [at 9.29 µM] (inactive) | –
